In the library only some 4% were active in any assay of this set; here they are far more common.
Gli-Sufu block: blocks Gli-Sufu signaling in a luciferase reporter; Sufu-KO-LIGHT fibroblasts, Gli luciferase reporter luminescence; inhibition, % at 5 µM; 340,000 tested, 0.74% active; AID 588413;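 active = inhibition above about 55%, limit read from the data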;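 note: 0% = DMSO-treated cells and 100% = wells with medium but no cells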
PAX8 inh HTS: lowers PAX8-driven luciferase in RMG-I cells; RMG-I TPO-luciferase reporter, SteadyGlo, 24 h; inhibition, % at 12.6 µM; 360,000 tested, 1.2% active;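 active = mean replicate inhibition at least 60% with every replicate also reaching 60%; inconclusive = only one of the two criteria is met; inactive = mean below 60% and not all replicates reaching 60%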;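 note: luciferase light reporting Pax8 driven TPO promoter activity; plate controls were median of neutral control wells for no effect and mitoxantrone controls for full effect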
CSC inhib: cancer stem cell inhibition | inhibition, % at 7.5 µM | AID 2717 | cancer stem cell-like cells viability, luminescence | 300,000 tested, 1.1% active; in the data active = inhibition above about 75%; inconclusive = no clear call, values can overlap the other calls; tested in HMLE shEcad cells
Mdm2 MdmX PPI: human Mdm2/MdmX binding inhibition. SaOS-2 split-luciferase Mdm2/MdmX complementation, luminescence. O15151+Q00987. 330,000 tested, 3% active. inhibition, % at 8 µM;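 active = inhibition of at least 50% at 8 µM in the primary screen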
Target sequence (O15151 whole entry, looked up): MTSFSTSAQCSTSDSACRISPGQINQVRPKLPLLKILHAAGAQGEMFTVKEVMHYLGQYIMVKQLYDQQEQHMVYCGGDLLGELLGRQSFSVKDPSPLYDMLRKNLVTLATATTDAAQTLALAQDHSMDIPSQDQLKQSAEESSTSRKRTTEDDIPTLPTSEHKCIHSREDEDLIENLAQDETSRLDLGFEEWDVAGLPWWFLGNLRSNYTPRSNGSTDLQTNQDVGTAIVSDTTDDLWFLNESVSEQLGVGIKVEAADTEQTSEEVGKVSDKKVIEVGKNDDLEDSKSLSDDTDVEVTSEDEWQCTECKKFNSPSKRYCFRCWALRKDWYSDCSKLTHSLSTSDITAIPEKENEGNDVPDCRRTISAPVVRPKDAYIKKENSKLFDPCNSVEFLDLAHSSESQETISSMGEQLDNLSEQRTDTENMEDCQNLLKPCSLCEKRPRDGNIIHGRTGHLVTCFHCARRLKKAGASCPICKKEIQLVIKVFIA
Target sequence (Q00987 whole entry, looked up): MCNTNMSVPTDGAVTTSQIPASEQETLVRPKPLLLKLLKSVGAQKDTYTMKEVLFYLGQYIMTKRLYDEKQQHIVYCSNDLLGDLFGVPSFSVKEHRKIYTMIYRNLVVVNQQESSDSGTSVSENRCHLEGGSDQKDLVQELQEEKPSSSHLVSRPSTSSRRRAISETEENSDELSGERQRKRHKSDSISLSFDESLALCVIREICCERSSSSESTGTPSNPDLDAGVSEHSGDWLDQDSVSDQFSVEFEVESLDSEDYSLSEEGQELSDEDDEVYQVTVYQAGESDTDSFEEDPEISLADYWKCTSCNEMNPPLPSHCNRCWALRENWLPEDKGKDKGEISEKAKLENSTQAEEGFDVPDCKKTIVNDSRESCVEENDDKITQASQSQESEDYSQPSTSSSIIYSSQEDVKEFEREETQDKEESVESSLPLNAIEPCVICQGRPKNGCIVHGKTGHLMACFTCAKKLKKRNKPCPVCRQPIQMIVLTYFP
Beta cell apopt: beta cell apoptosis inhibition | 300,000 tested, 0.8% active | protection from apoptosis, % (test concentration not listed) | AID 435005 | INS-1E cytokine-induced death, ATP luminescence, 48 h; percent of positive-control rescue, neutral wells zero;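 active = Every replicate reaches about 75%, or at least half do and their mean reaches it too, limit read from the data; inconclusive = At least half of replicates reach the limit but their mean does not; inactive = Under half of replicates reach the limit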;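 note: 0% = cytokine-treated negative control wells and 100% = positive control rescue; higher means more ATP so stronger rescue from cytokine killing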
Shn3 inh set2: reduces Shn3 3'UTR luciferase signal in osteoblasts | Clone20 osteoblast Shn3 3'UTR firefly luciferase, 24 h | inhibition, % at 12.5 µM | 360,000 tested, 0.52% active | AID 588674;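 active = mean inhibition of at least 75% with every replicate also reaching 75%; inconclusive = mean inhibition at least 75% but some replicate below; inactive = mean inhibition below 75%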;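 note: 0% = median of neutral control wells and 100% = pilot-screen positive control compound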
Mdm2 MdmX conf: confirmation of human Mdm2/MdmX interaction inhibitors. AID 489028. inhibition, % at 8 µM. Mdm2-MdmX binding, luminescent assay. shares compounds with Mdm2 MdmX PPI. 10,000 tested, 55% active; in the data active = inhibition above about 40%
Full FLuc ctr: full-length luciferase inhibition in Mdm2/MdmX counter-screen | shares compounds with Mdm2 MdmX PPI | inhibition, % at 8 µM | 6,200 tested, 77% active | SaOS-2 full-length luciferase counterscreen, luminescence;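 active = mean inhibition at 8 µM reaching about 37%, which flags the compound as non-specific, limit read from the data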;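 note: p53-null SaOS-2 cells with luciferase driven by a doxycycline-inducible promoter; compound on cells about two nights before reading with doxycycline added after day one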
An asterisk follows results filed as active; ? = inconclusive; . = no result shown.

SMILES | Gli-Sufu block | PAX8 inh HTS | CSC inhib | Mdm2 MdmX PPI | Beta cell apopt | Shn3 inh set2 | Mdm2 MdmX conf | Full FLuc ctr
COc1cc2c(C#N)c(N3CCN(c4ccccc4OC)CC3)nc(N)c2c(N)n1 | -4 | . | 2 | 75* | 10 | 19 | 30 | .
O=C(c1ccc(F)cc1)N1CC(=O)N2[C@H](CO)[C@H](c3ccc(C#CCC4CCCC4)cc3)[C@H]2C1 | . | 5 | . | . | . | . | . | .
CNC(=O)C[C@H]1CC[C@H]2[C@@H](COc3ccc(NC(=O)Nc4cccc(C)c4)cc3C(=O)N2C)O1 | . | 6 | . | . | . | . | . | .
O=C(Nc1ccccc1N1CCCCC1)c1ccc(-c2cc(Cl)ccc2Cl)o1 | 7 | 1 | 12 | 50* | 3 | -5 | -14 | .
Cc1noc(C)c1S(=O)(=O)Nc1ccc2c(c1)C(=O)N([C@@H](C)CO)C[C@@H](C)[C@H](CN(C)C(=O)Nc1ccc(F)cc1)O2 | . | -4 | . | . | . | . | . | .
Cc1ccc(S(=O)(=O)Nc2ccc3c(c2)CC(=O)N([C@H](C)CO)C[C@@H](C)[C@@H](CN(C)Cc2ccc(C(F)(F)F)cc2)O3)cc1 | . | 6 | . | . | . | . | . | .
Cc1[nH]nc2c1C(c1cc(Br)cs1)C(C#N)=C(N)O2 (stereo unspecified) | 2 | 10 | 23 | 70* | -10 | -12 | 30 | .
COc1ccc(-c2nc3ccccc3c(C(=O)Nc3ccc(S(=O)(=O)Nc4cc(C)on4)cc3)c2C)cc1 | 6 | . | 33 | 76* | 3 | 7 | 56* | 53*
O=c1cc(N2CCOCC2)[nH]c(=O)n1C1CCCCC1 | -20 | . | -14 | 7 | -1 | 1 | . | .
CCCN1C(=O)/C(=C/c2c(N3CCNC(=O)C3CC(=O)OCC)nc3c(C)cccn3c2=O)SC1=S (stereo unspecified) | 1 | . | 50 | 74* | 6 | . | 68* | 74*
CC(C)(C)S(=O)N1Cc2cc(C(=O)NCc3ccc(Oc4ccccc4)cc3)nc(-c3cccc(C#CCC4CCCC4)c3)c2[C@@H]1CCO (stereo partly specified) | . | 43 | . | . | . | . | . | .
COc1cc(OC)cc(C(=O)NNC(=O)c2ccc3ccccc3n2)c1 | 25 | 53 | . | 55* | . | 9 | 69* | 46*
CCCC[C@@H](CN[C@H](C)CNC)NCC1CCC(C(C)(C)C)CC1 (stereo partly specified) | 16 | 17 | 126* | 100* | 93* | . | 97* | 56*
Cc1cccc(C(=O)Oc2ccccc2/C=N/NC(=O)c2ccc(NC(=O)C(C)(C)C)cc2)c1 | 10 | 6 | 26 | 32 | 19 | -8 | . | .
CCCSc1nc2c(cnn2-c2ccccc2)c(=O)[nH]1 | 2 | 3 | 0 | 0 | -1 | 0 | . | .
Cc1ccc(O)c(/C=N/NC(=O)Cc2ccc(Cl)cc2)c1 | -3 | 29 | 22 | 64* | . | 45 | 51* | 34
Cc1cc(C)nc(Nc2nc(C(N)Cc3ccc(Cl)cc3)cs2)n1 (stereo unspecified) | . | -12 | . | . | . | 1 | . | .
CCOC(=O)C(C)Oc1cccc2c(=O)n(CC(=O)NCc3ccc4c(c3)OCO4)ccc12 (stereo unspecified) | 15 | 13 | 55 | 54* | 17 | 17 | 59* | 57*
COC(=O)c1cn(C(=O)/C=C/c2ccc(OC)c(OC)c2)c2ccccc12 | 24 | 22 | 59 | 92* | 5 | -38 | 66* | 39*
COc1cccc(/C=N/NC(=O)CN2CC(c3ccccc3)CC2=O)c1O (stereo unspecified) | -9 | 16 | 58 | 52* | 77* | 9 | 30 | .
C[C@H](CO)N1C[C@H](C)[C@H](CN(C)Cc2ccc(Oc3ccccc3)cc2)Oc2ccc(NS(=O)(=O)c3ccc(F)cc3)cc2CC1=O | . | 1 | . | . | . | . | . | .
Nc1c(N(CCC2=CCCCC2)C(=O)CCCOc2ccccc2)c(=O)[nH]c(=O)n1Cc1ccccc1 | 10 | 1 | -10 | 38 | -9 | 25 | . | .
Nc1nc(N)c2cc(Sc3ccc4ccccc4c3)ccc2n1 | 14 | 68* | 119* | 100* | 109* | 85 | 62* | 38*
CCn1c2ccccc2c2nnc(SCC(=O)Nc3c(C)n(C)n(-c4ccccc4)c3=O)nc21 | -1 | 1 | -12 | 19 | -9 | -1 | . | .
C/C(=N\NC(=O)c1ccc(CN2CCc3ccccc3C2)cc1)c1ccccc1O | 5 | 11 | -4 | 55* | 29 | 45 | 65* | 85*
